# From PubChem BioAssay AID463173 (ICCB-Longwood Screening Facility, Harvard Medical School, 2010)
# Screen size: about 52,000 compounds; about 4,300 (8.3%) were called active. The full list was thinned out, with actives kept by preference. Unmarked numbers belong to inactive results. No stated cut-off is given here; in the data, active means survival mostly below about 52% (no sharp cut-off); inactive means mostly above about 56%.
# Tested on: DeltatarO mutant
# Assay: S. aureus survival, RN4220 and DeltatarO strains – OD600, teichoic acid synthesis inhibitors, primary screen (AID 463173)
# Conditions: S. aureus RN4220 wild type/DeltatarO growth, OD600, 18 h, stronger effect = lower value, screened at 18.75 µg/mL (by protocol)
row,Compound,survival
1,COCCCNC(=O)c1sc2nc3n(c(=O)c2c1C)CCC3,91%
2,CCc1ccc(CNC(=O)c2cc(-c3ccc(Cl)s3)nc3ccccc23)cc1,83%
3,Cc1ccc(Cn2c(=O)n(Cc3ccccc3Cl)c(=O)c3ccccc32)cc1,48% (active)
4,CCOC(=O)c1cccc(NC(=O)CCc2c(C)nc3c4cccnc4nn3c2C)c1,100%
5,Cc1nn2c(=O)cc(COC(=O)c3ccc(NC(=O)COc4ccc(C)c(C)c4)cc3)nc2s1,116%
6,Cc1ccc(OC(=O)c2cc(-c3ccc4c(c3)OCCO4)on2)c(C)c1,-2% (active)
7,COc1cc(C)ccc1OCCn1c(-c2ccc(Cl)cc2)nc2ccccc2c1=O,62%
8,Cc1nn(-c2ccc(F)cc2)c(-n2cccc2)c1C(=O)NCCCN1CCN(c2cccc(Cl)c2)CC1,94%
9,Cc1cccc(NC(=O)CSc2ncc(-c3ccc(Br)cc3)[nH]2)c1,110%
10,O=C(NC1CCCC1)C1CCCN(S(=O)(=O)c2ccc(-n3cnnn3)cc2)C1 (stereo not given),72%
11,Cc1ccccc1C(=O)NCCc1sc(-c2ccc(Cl)cc2)nc1C,100%
12,Cc1cc2nn(-c3ccccc3)nc2cc1NC(=O)c1cccc2c(Cl)cccc12,43% (active)
13,CC1CN(C(=O)CCC(=O)NCc2ccc(F)cc2)c2cc(Cl)ccc2O1 (stereo not given),80%
14,CCOc1ccc(CC(=O)NCCc2csc(-c3ccc(C(F)(F)F)cc3)n2)cc1,77%
15,CCC1CC(/C(C)=N/NC(N)=O)OC1=O (stereo not given),71%
16,CCOc1cccc(C(=O)N2CCC(c3nc4ccccc4s3)CC2)c1,75%
17,CN(C)c1ccc(C(CNS(=O)(=O)c2ccccc2)N2CCc3ccccc32)cc1 (stereo not given),99%
18,CCCCSc1nnc2c(n1)OC(c1ccc(C)s1)Nc1ccccc1-2 (stereo not given),41% (active)
19,COC(=O)c1ccc(Cl)cc1NC(=O)N1CCCn2nc(C)cc21,94%
20,Cc1ccc(-n2nc(C(=O)NCc3ccc(F)cc3Cl)c3c4ccccc4n(C)c3c2=O)cc1,131%
21,CCOC(=O)c1ccccc1NC(=O)c1sc2nc3n(c(=O)c2c1C)CCCCC3,37% (active)
22,Cc1ccc(NC(=O)CCNS(=O)(=O)c2ccc3c(c2)CCN3C(=O)C2CC2)c(Cl)c1,83%

row,Compound,survival
1,COc1cccc(C(=O)N2c3ccc(C)cc3C(C)(c3ccccc3)CC2(C)C)c1 (stereo not given),-5% (active)
2,COc1ccc(-c2c3c(=O)n(C)c(=O)n(C)c3c3n2-c2ccccc2NC3c2ccc(O)cc2O)cc1 (stereo not given),0% (active)
3,Cc1ccc(NS(=O)(=O)c2c(C)nc3sccn3c2=O)c(Cl)c1,132%
4,CCOc1ccc(-c2cc3c(=O)n(CC(=O)NCc4ccccc4)ccn3n2)cc1,83%
5,COC(=O)CSc1nc2sc3c(c2c(=O)n1Cc1ccccc1)CCC(C(C)(C)C)C3 (stereo not given),66%
6,c1ccc(Cn2nnnc2C(c2ccccc2)N2CCN(Cc3ccncc3)CC2)cc1 (stereo not given),78%
7,O=C(NCc1ccccc1Cl)c1ccc(Cn2c(=O)c3cccn3c3cccnc32)cc1,103%
8,O=C(Cn1nc(Cc2cccnc2)c2ccccc2c1=O)Nc1cccc(C(F)(F)F)c1,54%
9,CCc1ccc(OCC2c3cc(OC)c(OC)cc3CCN2C(=O)Cc2ccc(OC)c(OC)c2)cc1 (stereo not given),76%
10,COC(=O)c1sc(-c2ccccc2)cc1NC(=O)Nc1ccccc1Cl,43%
11,CCn1c(=O)c2cc(C(=O)NCCc3ccc(Cl)cc3)sc2c2ccccc21,76%
12,Nc1n[nH]c2c1C1(CCCC1)Cc1ccccc1-2,100%
13,COc1ccc(-c2noc(CCC(=O)N(C)c3ccccc3C)n2)cc1,80%
14,COc1ccc(S(=O)(=O)N(CC(=O)NCCc2ccccc2)c2ccc(Cl)cc2)cc1,83%
15,CC(C)c1ccc2oc(-c3ccc(Cl)c(NC(=O)c4cccs4)c3)nc2c1,5% (active)
16,COc1ccccc1N1CCN(C(=O)c2c3c(nc4ccccc24)C(=O)N(C2CCCCC2)C3)CC1,94%
17,Cc1ccc(C)c(N2CCN(C(=O)c3cc4cc5ccc(C)cc5nc4s3)CC2)c1,95%
18,COc1ccc(C2c3c(oc4ccccc4c3=O)C(=O)N2Cc2ccc3c(c2)OCO3)cc1 (stereo not given),71%
19,Clc1nc(Cl)nc(OCCCOc2nc(Cl)nc(Cl)n2)n1,94%
20,Cc1ccccc1Cn1c(=O)n(CCCCC(=O)NCc2ccccc2Cl)c(=O)c2ccccc21,93%
21,CCc1nc(-c2cc(S(=O)(=O)N3CCN(c4ccccc4)CC3)ccc2OC)no1,51%
22,COc1cc(NC(=O)Cn2c(=O)n(CC(=O)NCCc3ccc(OC)c(OC)c3)c(=O)c3sccc32)cc(OC)c1,49% (active)

row,Compound,survival
1,Oc1c(C(c2ccc(Cl)cc2)N2CCC3(CC2)OCCO3)sc2nc(-c3ccco3)nn12 (stereo not given),32% (active)
2,Cc1cccc(Nc2cc(C)nc3nc(Cc4ccc(Cl)cc4)nn23)c1,36% (active)
3,CCCCCOc1ccc(/C=C/C(=O)Nc2sc3c(c2C(=O)OCC)CCC3)cc1OC,66%
4,CCCCNC(=O)C1CCN(S(=O)(=O)c2ccc3c(ccn3CC)c2)CC1,99%
5,CC1CCCCN1Cc1c(O)ccc2c(=O)c(-c3ccccc3Cl)c(C(F)(F)F)oc12 (stereo not given),55%
6,COc1cc(C2c3c(-c4ccccc4O)n[nH]c3C(=O)N2Cc2ccncc2)cc(OC)c1OC (stereo not given),82%
7,Fc1ccc(Nc2c3c(nc4nncn24)CCC3)cc1,74%
8,CCN(c1ccc(OC)cc1)S(=O)(=O)c1nnc(NC(=O)c2ccccc2C)s1,37% (active)
9,O=C(CSCc1ccc(F)cc1)N1CCc2c([nH]c3ccccc23)C1c1ccccc1 (stereo not given),101%
10,Cc1ccc2nc(Nc3ccc(Br)cc3)nc(-c3ccccc3)c2c1,35% (active)
11,Cc1ccc(Nc2c(-c3ccncc3)nc3ccc(C)cn23)cc1,102%
12,O=C(NCC(c1cccnc1)N1CCc2ccccc2C1)C(=O)Nc1ccc(F)cc1F (stereo not given),107%
13,Cc1ccccc1Cn1c(SCc2ccc(C(=O)NCCc3ccccc3)cc2)nc2ccncc21,82%
14,O=C(CC1(c2ccc(Cl)cc2)C(=O)c2ccccc2C1=O)N1CCOCC1,79%
15,Cc1ccc(NC(=O)Cn2c(=O)n(Cc3ccc4c(c3)OCO4)c(=O)c3ccc(C(=O)NC4CCCCC4)cc32)c(C)c1,100%
16,Cc1ccccc1NC(=O)CCC(=O)N1CC(C)Sc2ccccc21 (stereo not given),64%
17,Cc1ccc(Cn2c(C(C)NC(=O)c3ccccc3)nc3ccccc32)cc1 (stereo not given),90%
18,COc1ccccc1N1CCN(C(=O)C2CCN(S(=O)(=O)c3cn(C)cn3)CC2)CC1,46% (active)
19,CCCCCCn1c(CNC(=O)c2ccccc2)nc2ccccc21,66%
20,COc1ccc(Br)cc1CNC(=O)C1COc2ccccc2C1 (stereo not given),49%
21,CCOC(=O)c1ccc(NS(=O)(=O)c2ccc3c(c2)OCCO3)cc1,74%
22,COc1ccc(NC(=O)Cn2c(=O)oc3cc(S(=O)(=O)NC4CCCC4)ccc32)cc1OC,93%

row,Compound,survival
1,CCOc1ccc(NS(=O)(=O)c2ccc(NC(=O)N3CCCC3)cc2)cc1,101%
2,CCn1c(SC)nnc1C1CCCN1CC(=O)N1CCN(Cc2ccc3c(c2)OCO3)CC1 (stereo not given),79%
3,COc1ccc(S(=O)(=O)Nc2ccc3c(c2)N(C(C)=O)CCC3)cc1F,85%
4,CC(C)=CC(=O)Nc1nnc(Cc2ccccc2)s1,55%
5,Cc1cc2oc(C(=O)N(Cc3ccc(N(C)C)cc3)Cc3ccco3)c(C)c2cc1Cl,84%
6,CCSc1ncc(Cl)c(C(=O)Nc2nnc(CC)s2)n1,72%
7,CCN1CCN(Cc2c(O)ccc3oc(C)c(C(=O)Nc4ccc(OC)cc4)c23)CC1,78%
8,COc1ccc(C(C)=O)cc1CSc1nc(NCc2ccccc2)c2ccccc2n1,89%
9,Cc1c(Cl)cccc1NC(=O)CSc1nc2ncccc2o1,6% (active)
10,Cc1cc(C)c(NC(=O)CSc2ccc(-c3sc(-c4ccccc4)nc3C)nn2)c(C)c1,33%
11,Cc1cc(C)cc(-n2c(SCC(=O)Nc3ccccc3)nc3c(oc4ccccc43)c2=O)c1,101%
12,Cc1ccc(-c2ccc(CCC(=O)O)n2-c2ccc(C(C)C)cc2)cc1,44%
13,CC1CCCN(c2csc3ccccc3c2=O)C1 (stereo not given),69%
14,Cc1ccc(CCNC(=O)CCn2c(=O)c3cccn3c3ccc(F)cc32)cc1,39% (active)
15,COc1cc2nc(C3CCC3)n(NC(=O)c3ccco3)c(=O)c2cc1OC,82%
16,Cc1ccc(-c2c(CN3CCN(c4cccc(C)c4C)CC3)csc2C)cc1,21% (active)
17,CCC1CN(C(=O)Nc2cc(C)ccc2OC)c2cc(Cl)ccc2O1 (stereo not given),44% (active)
18,Cc1ccc(CNC(=O)C(C)n2c(=O)cc(-c3ccccc3)c3c(C)nn(C)c32)cc1 (stereo not given),80%
19,Cc1cccc(C(=O)OCc2cc(=O)n3ccsc3n2)c1,84%
